Our source for the outcome values is PubChem BioAssay AID651899 (Broad Institute, 2012).

Molecules are shown by their SMILES. Measured potencies and affinities stand elsewhere. Calls of active or inactive are those of the source. How the calls were made is not given here.

A short description of this assay: cytotoxicity in HEK293 cells, dose response, cytotoxicity control, cell-based, plate reader, cherry-pick (AID 651899).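 Further: cells exposed to compound for 48 hours.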 The following applies: series mostly up to 26 µM.
As for `O=C(CSc1nc2c(c(=O)n1-c1ccccc1)SCC2)N1CCOCC1`, the molecule was classed as inactive.

Take `O=C(COc1ccc2ccc(=O)oc2c1)N1CCN(c2ccc(F)cc2)CC1`: the call was inactive.

In the case of `CC(=O)c1ccc(NC(=O)COC(=O)Cc2ccsc2)cc1`, the molecule was classed as inactive.

In the case of `COc1cc(-c2nc3ccccc3nc2-c2ccc(O)c(OC)c2)ccc1O`, the molecule was classed as inactive.

As for `CCOC(=O)c1ccc2c(c1)nc(SCc1cn3ccsc3n1)n2CC`, the call was inactive.

As to `CNC(=O)C[C@H]1CC[C@@H]2[C@H](COC[C@@H](O)CN2C(=O)Nc2ccc3c(c2)OCO3)O1`, the call was inactive.

Regarding `Cc1ccc(Cc2c(C)nc3nc(SCC(=O)NCc4ccco4)nn3c2C)cc1`, the call was inactive.

With `CC(=O)N1CC[C@@H]2[C@@H](CO)N(C)c3ccc(-c4cccc(F)c4)cc3[C@@H]21`, the result was inactive.

Take `CCOC(=O)c1ccc(N2C(=O)c3n[nH]c(C)c3C2c2ccc(OC)c(OC)c2)cc1` (stereo unspecified): the molecule was called inactive.

On to `O=C(C[C@H]1C[C@@H]2c3cc(NC(=O)c4cccnc4)ccc3O[C@@H]2[C@@H](CO)O1)NCC(F)(F)F`, for which the call was inactive.

For `COc1cccc(NC(=O)CCC2CCN(C(=O)c3ccc(C(C)=O)s3)CC2)c1`, the outcome was inactive.

Consider `COc1ccc(C(C)NC(=O)Nc2ccc(C(C)=O)cc2)cc1OC` (stereo unspecified), for which the outcome was inactive.

With `O=C(c1ccncc1)N1CC[C@@H]2[C@@H](CO)Nc3ccc(Br)cc3[C@@H]21`, the molecule was classed as inactive.

As to `CCOCCCNC(=O)CSc1nc2nc(C)c(Cc3ccccc3)c(C)n2n1`, the outcome was inactive.

On to `C=C(C)n1c(=O)n(Cc2ccccc2C)c2ccccc21`, for which the molecule was classed as inactive.

As to `Cc1cccc(-c2ccc3c(c2)C2CC3CCN2)c1` (stereo unspecified), the result was inactive.

On to `CCNC(=O)[C@@H]1[C@@H](CO)[C@@H]2Cn3c(ccc(-c4cccnc4)c3=O)[C@@H]2N1Cc1ccc2c(c1)OCO2`, for which the molecule was classed as inactive.

With `O=C(c1cccc(F)c1)N1CC[C@@H]2[C@H](CO)Nc3ccc(-c4cccc(F)c4)cc3[C@@H]21`, the molecule was called inactive.

For the molecule `C[C@@H]1CN([C@@H](C)CO)C(=O)c2cc(C#Cc3cccnc3)cnc2O[C@H]1CN(C)S(C)(=O)=O`, the call was inactive.

For `O=C(Nc1ccc(Cl)c(-c2nc3ccccc3[nH]2)c1)c1cccnc1`, the result was inactive.

`O=C(O)CN1C(=O)/C(=C\c2cc(Br)ccc2OCc2ccc([N+](=O)[O-])cc2)SC1=S`: the call was inactive.

In the case of `O=C(COc1ccc2ccc(=O)oc2c1)Nc1cccnc1`, the call was inactive.

As to `O=C(CSc1nc2c(c(=O)n1-c1ccc(Cl)cc1)SCC2)N1CCOCC1`, the outcome was inactive.

For the molecule `C/C=C(/C)C(=O)OC(C)(C)[C@@H]1Cc2c(ccc3ccc(=O)oc23)O1`, the outcome was inactive.

Take `Cc1nc2nc(SCC(=O)N3CCOCC3)nn2c(C)c1Cc1ccccc1`: the molecule was called inactive.

`O=C(Nc1cccc(F)c1)C1CCCN(c2cnccn2)C1` (stereo unspecified): the call was inactive.

With `COc1ccc(Nc2c(-c3ccc(OC)cc3)nc3cnccn23)cc1`, the molecule was classed as inactive.

Turning to `O=C(NC1CCCc2c1cnn2-c1cc(F)cc(F)c1)c1ccc[n+]([O-])c1` (stereo unspecified), the call was inactive.

On to `CC(C)n1c(N2CCN(C(=O)c3cccs3)CC2)nc2ccccc21`, for which the outcome was inactive.

Consider `C[C@@H](C(=O)N1CCN(Cc2ccc3c(c2)OCO3)CC1)n1nnc2ccccc2c1=O`, for which the molecule was called inactive.

For the molecule `C[C@@H]1CN([C@@H](C)CO)C(=O)Cc2cc(NC(=O)Cn3cnnn3)ccc2O[C@H]1CN(C)Cc1ccc2c(c1)OCO2`, the molecule was classed as inactive.

`COc1cc(-c2n[nH]c(=S)n2Cc2ccccc2)cc(OC)c1OC`: the molecule was called inactive.

As to `Cc1cnc(C(=O)NC2CC(C)(C)Cc3c2cnn3-c2cccc(F)c2)cn1` (stereo unspecified), the outcome was inactive.

For the molecule `COCCNC(=O)C[C@H]1CC[C@@H]2[C@@H](COc3ccc(NC(=O)Nc4cccc(F)c4)cc3C(=O)N2C)O1`, the molecule was called inactive.

`CCCc1cc(=O)oc2c3c(cc(OCC(=O)NCCCn4ccnc4)c12)OC(C)(C)CC3`: the call was inactive.

As for `C=CCn1c(SCc2c(C(=O)OC)sc(N)c2C(=O)OC)nnc1-c1ccc(Cl)cc1`, the outcome was inactive.
